# Source: PubChem BioAssay (NCI)
# Values joined by “and” are separate entries in the source; they are usually repeats but may differ in a detail not shown here. Equal values may be shown once. The panel holds about 83,000 compounds, 20% with a hit somewhere; the sample as a whole holds those more often.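 Each cell line was grown in a 96-well plate and treated with one concentration of compound for 48 hours. Values below 10 were considered active.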 Unmarked numbers belong to inactive results. Active and inactive are the calls of the source. Where a SMILES comes first, the peptide text is derived from it. [ ]: non-standard residue; d: D form. ξ: configuration not given here. ξV = CC(C)C(N)C(=O)O
# System: NCI-H322M lung
# Assay: NCI-60 one-dose screen, 48 h (100 = growth as untreated, 0 = no growth, -100 = all killed)
# Settings: 0.0025 µM
# Procedure: Growth inhibition of the NCI-H322M human Non-Small Cell Lung tumor cell line is measured as a screen for anti-cancer activity. Cells are grown in 96 well plates and exposed to the test compound for 48 hours. Compounds are tested at a single concentration, which is 10^-5 M for most compounds. The reported endpoint is percent growth (GI% or GIPRCNT), where numbers from 0 - 100% represent growth inhibition, and numbers from -100% - 0 represent cell death. For example, a value of 40 represents 60% growth inhibition. A value of 0 means no net growth occurred over the course of the experiment. A value of -40 indicates 40% of cells at the beginning of the experiment died by the end of the experiment. A value of -100 means all cells are dead at the end of the experiment.
# NCI-60 Human Tumor Cell Lines Screen was performed using the standard one-dose NCI protocol, which is described in more detail at https://dtp.cancer.gov/discovery_development/nci-60/default.htm.
# Compounds with GIPRCNT values below 10 were considered active. Activity score was based on GIPRCNT using the following formula: […]
# Score is 0 for GIPRCNT values of 100 or above, 50 for GIPRCNT values of 0, and 100 for GIPRCNT values of -100.
row,Structure (SMILES),growth [%]
1,COc1cccc2c1C(=O)c1c(O)c3c(c(O)c1C2=O)C[C@@](O)(C(=O)CO)C[C@@H]3OC1CC(N)C(O)C(C)O1 (stereo not given in full),86.8

# Same assay, conditions: 1 µM
row,Structure (SMILES),growth [%]
1,COc1cccc2c1C(=O)c1c(O)c3c(c(O)c1C2=O)C[C@@](O)(C(=O)CO)C[C@@H]3OC1CC(N)C(O)C(C)O1 (stereo not given in full),63.4

# Same assay, conditions: 2.5 µM
row,Structure (SMILES),growth [%]
1,COc1cccc2c1C(=O)c1c(O)c3c(c(O)c1C2=O)C[C@@](O)(C(=O)CO)C[C@@H]3OC1CC(N)C(O)C(C)O1 (stereo not given in full),101

# Same assay, conditions: 10 µM
row,Structure (SMILES),growth
1,COc1ccc(CC(=O)c2ccc(O)cc2O)cc1,122%
2,N=S(c1ccccc1[N+](=O)[O-])c1ccccc1[N+](=O)[O-],93.4%
3,CCN(CC)c1ccc(NC(C(=O)c2ccccc2)c2ccccc2)cc1 (stereo not given),82.9%
4,O=C(C(=Cc1ccccc1)C(=O)c1ccccc1)c1ccccc1,89.6% and 110%
5,Nc1c2ccccc2nc2ccccc12,12.1% and 36.8% and 31.9%
6,Cc1cc(NS(=O)(=O)c2ccc(N=Nc3cc(N=Nc4ccc(S(=O)(=O)Nc5cc(C)nc(C)n5)cc4)c4c(NC(=O)C(Cl)Cl)cccc4c3OC(=O)C(Cl)Cl)cc2)nc(C)n1 (tested in a mixture with another compound),94.9% and 87.3%
7,Cc1nc(N=C(N)N)nc2ccc3ccccc3c12,-3.99% (active)
8,COc1cccc2c1C(=O)c1c(O)c3c(c(O)c1C2=O)C[C@@](O)(C(=O)CO)C[C@@H]3OC1CC(N)C(O)C(C)O1 (stereo not given in full),13.9%
9,CS(=O)(=O)OC1CC(n2ccc(=O)[nH]c2=O)OC1COC(c1ccccc1)(c1ccccc1)c1ccccc1 (stereo not given),89.1%
10,Clc1ccc(/C=C/c2ccccn2)c(Cl)c1,85.5%
11,CCCCCCCCCCCCSC(=NC)NC,52.8% and 95.6%
12,CCCCCCCCCCSC(=N)N,88.7%
13,CO[C@H](C(=O)[C@@H](O)[C@@H](C)O)[C@@H]1Cc2cc3cc(OC4CC(OC5CC(O)C(O)C(C)O5)C(O)C(C)O4)c(C)c(O)c3c(O)c2C(=O)[C@H]1OC1CC(OC2CC(OC3CC(C)(O)C(O)C(C)O3)C(O)C(C)O2)C(O)C(C)O1 (stereo not given in full),5.87% (active)
14,CCN1/C(=C/C=C/C=C/c2sc3ccccc3[n+]2CC)Sc2ccccc21,5.13% (active)
15,CCCC1CCC(=C2C(=O)CCC2=O)O1 (stereo not given),90.9% and 96.9%
16,CC(C)C(NC(=O)CN)C(=O)O (stereo not given) (H-Gly-[ξV]-OH),100% and 105%
17,OCC1OC(n2cnc3c(=S)nc[nH]c32)C(O)C1O (stereo not given),96.5% and 62.9%
18,CCCCCCCCCCCC[N+](C)(C)Cc1ccccc1,87.7%

row,Structure (SMILES),growth
1,COc1cccc2c1C(=O)c1c(O)c3c(c(O)c1C2=O)C[C@@](O)(C(C)=O)C[C@@H]3OC1CC(N)C(O)C(C)O1 (stereo not given in full),3.64% (active)
2,COc1c(O)cc2oc3cc(O)c(CC=C(C)C)c(O)c3c(=O)c2c1CC=C(C)C,83.6%
3,Nc1ccc2cc3ccc(N)cc3nc2c1,-7.06% (active)
4,NNc1c2ccccc2nc2ccccc12,75.9%
5,OCC(O)C(O)C(O)C(/C=N/Nc1ccccc1)=N/Nc1ccccc1 (stereo not given),68.9%
6,CSC1SCC2C(=O)N(C)C(C(C)C)C(=O)OCC(NC(=O)c3cnc4ccccc4n3)C(=O)NC(C)C(=O)N(C)C1C(=O)N(C)C(C(C)C)C(=O)OCC(NC(=O)c1cnc3ccccc3n1)C(=O)NC(C)C(=O)N2C (stereo not given),9.51% (active)
7,Cc1cc(O)c(C(C)C)cc1Cl,96.9%
8,CN1CCN(CCCN2c3ccccc3Sc3ccc(C(F)(F)F)cc32)CC1,69.7%
9,O=C1C=CC(=CC=C2C=CN(CCCCCCCCCCCO)C=C2)C=C1,92.4%
10,O=C1NC(=O)c2cc([N+](=O)[O-])ccc21,99%
11,CC1=CC(C)=Nc2ccc(Cl)cc2N1,102%
12,Nc1nc(=S)c2ncn(C3OC(CO)C(O)C3O)c2[nH]1 (stereo not given),128% and 64.3%
13,O=C(/C=C/c1cccnc1)c1ccccc1,113%
14,CCC(C)(C)c1cc(O)c(C(C)(C)CC)cc1O,45.6%
15,O=[N+]([O-])C1=C(c2ccccc2)SC=C(c2ccccc2)S1,92.4%
16,O=C(Nc1ccc(C(=O)O)c(O)c1)c1ccccc1,100% and 97.7%
17,O=c1ccn(C2CC(O)C(COC(c3ccccc3)(c3ccccc3)c3ccccc3)O2)c(=O)[nH]1 (stereo not given),87.5%
18,CC(C)(C)CC(C)(C)c1ccc(OCCO)cc1,115%

# Same assay, conditions: 100 µM
row,Structure (SMILES),growth [%]
1,O=c1ccn(C2CC(O)C(COC(c3ccccc3)(c3ccccc3)c3ccccc3)O2)c(=O)[nH]1 (stereo not given),68.8
